High-throughput results deposited in PubChem BioAssay by National Center for Advancing Translational Sciences (NCATS).
The sample as a whole holds a higher share of hits than the screen did.
AMA1-RON2 inh: disrupts binding of P. falciparum AMA1 to RON2; AlphaScreen AMA1-biotinylated RON2 peptide binding; Potency, µM (highest dose often 58.2 µM), for the others: at the top dose activity change, negative = inhibition, usual class: inhibitors; 360,000 tested, 0.2% active; active = well fitted inhibition curve with a large enough effect; inconclusive = small, poorly fitted or top-dose-only effect; inactive = no such curve, though single readings can be large or run the other way;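 also: potency is read from the fitted curve at half-maximal effect; 0% = vehicle wells and -100% = peptide control; nearly all actives have a fitted effect of over 45% in size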
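AMA1 (3D7) with his tag at 25 nM final met compounds first, then biotinylated RON2 peptide at 25 nM; detection used donor plus acceptor beads, 10 µg/mL apiece, read by AlphaScreen after 30 min at room temperature.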
CHX counter: counter-screen hit for Shiga toxin inhibitors, cycloheximide. cell reporter, cycloheximide protein synthesis inhibition counterscreen. max response, %. 300,000 tested, 12% active. AID 2314; in the data active = max response mostly above about 13%, no sharp cut-off; inactive = mostly below about 14%; also: read at 38.3 µM for the half of the compounds with a filed dose; 0% is about no effect
MARV entry inh: blocks Marburg virus binding to or entry into cells; Marburg virus pseudotyped entry inhibition, cell reporter; 300,000 tested, 1.8% active; AID 540276; Potency, µM (doses to about 37.8 µM), for inactives: at the top dose activity change, negative = inhibition, usual class: inhibitors; calls by dose curve; tested in HEK293 cells; also: potency is read from the fitted curve at half-maximal effect; % is scaled to controls: 0 for no effect and ±100 for the full control effect
LASV entry inh: blocks Lassa virus binding to or entry into cells; Lassa virus pseudotype entry inhibition, cell reporter; Potency, µM (series often up to 37.9 µM), for the others: at the top dose activity change, negative = inhibition, actives largely listed as inhibitors; 300,000 tested, 1.2% active; AID 540256; calls by dose curve; tested in HEK293 cells; also: potency is read from the fitted curve at half-maximal effect; % is scaled to controls: 0 for no effect and ±100 for the full control effect; nearly all actives have a fitted effect of over 50% in size
Shiga toxin inh: Shiga toxin inhibition; Vero cells, Shiga toxin protein synthesis inhibition reporter; inhibition, % at 38.7 µM; 290,000 tested, 9.2% active; AID 2315; in the data active = inhibition mostly above about 28%, no sharp cut-off; inactive = mostly below about 43%; also: 0% is about no effect
Active calls of the source: *; ? = inconclusive; / = no result given; + = active, no number; [ ] = remark or other dose.

SMILES | AMA1-RON2 inh | CHX counter | MARV entry inh | LASV entry inh | Shiga toxin inh
CCn1cc(SCC(=O)N2CCc3ccccc32)c2ccccc21 | -6.2% | 26.9* | / | / | 53.9*
Cc1cc(C(=O)NCCCN2CCN(c3cc(Cl)ccc3C)CC2)n(-c2ccccc2)n1 | -12.4% | 0.6 | 6.5% | / | -1.3
CN(CCc1ccccn1)C(=O)Nc1ccc(C(C)(C)C)cc1 | -18.5% | 20.0* | 20.2% | 2.1% | 25.8
O=C(CCC1CCCC1)Nc1ccc([N+](=O)[O-])cn1 | 0.0% | 34.7* | ? | -26.6% | 54.4*
O=C(COC(=O)/C=C/c1cccc(F)c1)NC(=O)NC1CCCC1 | -14.9% | / | 18.5% | -15.5% | /
CCCCNC(=O)CSc1nnc(NC(C)=O)s1 | 1.3% | -1.5 | -4.1% | 5.6% | 51.6
Cc1cccn2cc(-c3ccc(F)cc3)nc12 | 59.4% | 39.3* | ? | ? | 71.1*
NC(=O)c1ccccc1Nc1nc2nc3ccccc3c(=O)n2cc1Br | 2.5% | 15.3* | ? | -10.6%[46.1 µM] | 38.0*
O=C(Nc1ccc(Cl)cc1)Nn1cnc2ccccc2c1=O | 18.1% | 24.2* | 1.2%[46.1 µM] | 5.2% | 47.8*
O=C(O)c1cccc(COc2ccc3c(c2)CCC3)c1 | 1.1% | 35.3* | ? | 0.366µM* | 44.0
CC1(C)CC(=O)C(C=Nc2ccc3c(c2)OCO3)=C(O)C1 | -3.0% | 39.1* | 2.4% | -18.9% | 81.4*
Cc1ccccc1Nc1cccc2nonc12 | 237.7% | 4.6 | -4.5% | 0.5% | -8.6
Cc1nc2ccccc2c(=O)n1N(c1ccccc1)c1ccccc1 | -4.0% | -4.5 | / | / | 10.1
O=C(Nc1ccc(CN2CCOCC2)cc1)c1cc(Br)ccc1Cl | -1.8% | 3.0 | / | / | 10.4
CCOc1ccc(N2CC(NC(=O)C3CCCCC3)CC2=O)cc1 (centres undefined) | / | / | / | -25.9%[46.1 µM] | /
COC(=O)c1ccccc1NC(=O)c1ncoc1-c1ccco1 | / | / | / | 2.5%[46.1 µM] | /
Cc1ccc(S(=O)(=O)C2(C(=O)N3CCCCC3C)CC2)cc1 (centres undefined) | -2.3% | -2.8 | 5.1% | 16.2% | -10.9
Cc1ccc2occ(/C=N/NC(=O)c3ccc(O)cc3)c(=O)c2c1 | 138.8% | 10.7 | / | / | -3.6
Nc1cc(N)nc(SCC(=O)N2CCc3ccccc32)n1 | -4.4% | 29.9* | 22.1% | 9.3% | 58.4*
COC(=O)CSc1nc(C)cc(C)c1C#N | -9.0% | 11.4 | -20.3%[46.1 µM] | 26.2%[46.1 µM] | -18.6
CCOC(=O)CSc1nc(C)c2ccc(C)cc2n1 | -16.0% | 12.0* | 4.8% | 0.9% | 43.8
CCOC(=O)C1(Cc2ccccc2Cl)CCN(C(=O)CN2CCOC2=O)CC1 | -0.1% | 42.6* | ? | ? | 74.7*
O=C1C=C(Nc2cccc(Cl)c2)CC(c2ccco2)C1 (centres undefined) | -6.1% | 1.2 | -13.3% | 2.5% | -11.7
CCc1ccc2c(c1)C(c1ccc([N+](=O)[O-])cc1)=NNC(c1ccc(F)cc1)=N2 | 20.5% | 24.0* | ? | 9.7% | 63.5*
Cc1sc2nc(C(C)C)nc(SCC(=O)NCc3ccco3)c2c1C | 35.5% | 32.0* | -21.6% | -1.0% | 45.0
SMILES | AMA1-RON2 inh | CHX counter | MARV entry inh | LASV entry inh | Shiga toxin inh
CSc1cccc(NC(=O)c2cccc3cccnc23)c1 | -12.7% | 34.0* | ? | 6.7%[46.1 µM] | 98.2*
O=C1NC(=O)[C@]2(Cc3ccccc3N3CCN(c4ccccc4)CC32)C(=O)N1c1ccccc1 (some centres undefined) | 12.5% | 25.0* | 0.8% | 2.4% | 75.9*
O=c1cc(CNc2ccc(Br)cc2)nc2sccn12 | 4.8% | 28.1* | ? | 3.7% | 56.1*
O=S1(=O)c2ccccc2N(Cc2cccc(C(F)(F)F)c2)c2ccccc21 | / | / | / | -25.3%[46.1 µM] | /
O=C(c1cnsn1)N1CCC(CO)(Cc2cccc(F)c2)CC1 | -3.8% | 53.8* | ? | 27.1% | 67.2*
O=c1cc(Cl)[nH]c(=O)n1CCNc1ncc(C(F)(F)F)cc1Cl | 4.3% | 35.5* | -11.1% | ? | 93.8*
CCCNC(=O)Cn1nc(C)c2c(C)n(-c3ccccc3)nc2c1=O | / | / | / | 1.3%[46.1 µM] | /
O=C(CC(=O)NC1CCCCC1)N/N=C/c1ccccc1Cl | -27.3% | -1.3 | ? | 2.2% | -11.4
Cc1noc(NS(=O)(=O)c2ccc(NC(=O)c3ccc(Br)cc3)cc2)c1C | / | / | / | 6.9%[46.1 µM] | /
COc1ccccc1/C=C/C(=O)Nc1cccc(S(=O)(=O)NC2=NCCCCC2)c1 | -13.1% | 3.8 | 11.2µM* | ? | 38.1
COC(=O)C1=C(C(=O)OC)[C@@H]2N(C)c3ccccc3[C@@]23C[C@@H](CO)N(C(=O)NC2CCCCC2)C3=N1 | / | / | -1.9%[14.2 µM] | / | /
